Source: PubChem (National Center for Advancing Translational Sciences (NCATS))
The list is not random: actives were taken first. Their share in the collection is about 6.1%.
D3 ag: D3 dopamine receptor (human) agonism | D3R DiscoveRx beta-arrestin cells, luminescence, 90 min | max activation, % | AID 652048 | P35462 | actives 0.58% (n = 410,000); in the data active = max activation above about 30%; also: 0% is about no effect
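Agonist mode: compounds and dopamine controls were applied to plated cells for 90 min at 37 degrees C after an overnight attachment at 1500 cells/well. Luminescent read-out followed 30 - 60 minutes at room temperature with DiscoveRx detection reagent.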
D1 antag: antagonists of human D1 dopamine receptor; P21728; AID 504652; activity change, negative = inhibition, % at 10 µM; HEK293 TREx D1 cells, calcium flux, dopamine EC80; active compounds read low; actives 3.2% (n = 360,000); in the data active = activity change below about -30%; also: % is scaled to controls: 0 for no effect and ±100 for the full control effect
Target sequence (P21728 whole entry, looked up): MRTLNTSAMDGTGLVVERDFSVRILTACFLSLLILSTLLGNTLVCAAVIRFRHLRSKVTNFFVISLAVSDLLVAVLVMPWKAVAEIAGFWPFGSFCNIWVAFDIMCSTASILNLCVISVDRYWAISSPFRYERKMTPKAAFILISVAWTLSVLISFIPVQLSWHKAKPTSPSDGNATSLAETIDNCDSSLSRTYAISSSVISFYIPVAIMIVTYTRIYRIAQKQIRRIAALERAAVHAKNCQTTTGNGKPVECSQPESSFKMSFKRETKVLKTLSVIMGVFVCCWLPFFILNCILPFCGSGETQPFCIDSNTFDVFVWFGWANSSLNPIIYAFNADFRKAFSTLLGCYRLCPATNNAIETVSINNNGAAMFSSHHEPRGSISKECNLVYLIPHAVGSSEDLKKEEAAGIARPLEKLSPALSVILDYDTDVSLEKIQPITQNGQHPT
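Tetracycline-induced HEK293 T-REx cells with force-coupled D1 receptor were loaded with a no-wash calcium dye. Compound was added after a 10 s baseline and read kinetically for 180 s; EC80 dopamine was then added and calcium flux followed another 180 s.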
D1 agonist: activates the human D1 dopamine receptor; P21728; HEK293 T-REx D1 cells, calcium flux, agonist mode; AID 504660; activation, % at 2 µM; actives 1% (n = 360,000); in the data active = activation above about 30%; also: 0% is about no effect
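Tetracycline-induced HEK293 TREx D1 cells, force-coupled to calcium signalling, were dye-loaded with a no-wash calcium kit. Compound was pin-added after a 10 s baseline. Fluorescence was read kinetically at 1 cycle/s for 180 s, with calcium rises flagged as agonism.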
D3 antag: antagonists of human D3 dopamine receptor. max response, negative = inhibition, %. D3R cells, DiscoveRx beta-arrestin luminescence, antagonist mode; active compounds read low. P35462. actives 2.5% (n = 360,000); in the data active = max response below about -50%; inconclusive = no clear call, values can overlap the other calls; also: % is scaled to controls: 0 for no effect and ±100 for the full control effect
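Cells plated overnight at 1500 cells/well, then exposed to library compounds with dopamine controls for 90 minutes at 37 degrees C. DiscoveRx reagent added for 30–60 minutes at room temperature; luminescence read, quantitative HTS format.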
D1 PAM: enhances dopamine response at the human D1 receptor | P21728 | HEK293 TREx D1 cells, calcium flux, dopamine EC20 potentiation | potentiation, % at 10 µM | actives 0.036% (n = 360,000) | AID 504651; in the data active = potentiation above about 30%; also: 0% is about no effect
An asterisk follows results filed as active; ? = inconclusive; / = no result given; ! = not confirmed by another sample.

SMILES	D3 ag	D1 antag	D1 agonist	D3 antag	D1 PAM
Cc1ccc2c(=O)cc(CSc3ncn[nH]3)[nH]c2c1C	-12.6	-9.5	1.9	/	-1.3
COc1cccc(CN2CCN(Cc3cccc(Oc4ccccc4)c3)CC2)c1OC	-20.7	-9.4	4.3	-59.4*	0.2
COc1ccccc1CNCC(=O)Nc1ccc(N2CCOCC2)cc1	-4.4	2.4	2.6	-6.2	3.9
COc1ccc(S(=O)(=O)NCc2cn3c(C)csc3n2)cc1F	2.0	-49.2*	2.5	15.8	-2.0
CCn1c(=O)c2ccccc2n(Cc2cccc(C)c2)c1=O	-3.2	-31.7*	-1.2	-13.7	-7.1
Cc1cccc(C(=O)OCc2cc(=O)n3nc(C4CC4)sc3n2)c1	1.8	-30.7*	8.1	/	-6.5
CC(=O)Nc1cccc(-c2ccnc3c2CC(C(=O)Nc2ccc4c(c2)OCO4)O3)c1 (stereo not given)	-15.0	/	/	-54.9*	/
Cc1ccc(-c2nnc(-c3cc(C)on3)o2)cc1	-0.7	4.9	4.4	?	-8.9
COc1ccc(Nc2cc(C(=O)NCCCN(C)C3CCCCC3)c3ccccc3n2)cc1	-12.8	-40.7*	65.3*	/	0.6
O=C(CCN1CCc2ccccc2CC1)c1ccc2c(c1)OCCO2	-11.8	-10.1	2.3	-94.1*	-8.4
CC(=O)C1=C(C)NC(=O)NC1c1ccccc1OCC(=O)NCCc1ccccc1 (stereo not given)	4.6	1.7	0.2	-63.8*	6.2
COc1ccc(CN2CCN(C(=O)Cn3ncn4cccc4c3=O)CC2)c(OC)c1OC	-11.8	2.5	2.5	-20.4	-3.6
O=C(NCC1CCCO1)C1CCN(C2CCN(Cc3ccco3)CC2)CC1 (stereo not given)	-4.3	20.3	1.4	-13.9	-3.2
Cc1nn(-c2ccccc2)c(N2CCCC2)c1/C=N/n1cnc2scc(-c3ccccc3)c2c1=O	-13.6	-14.0	2.7	-61.1*	-3.0
N#CC12C(=O)NC(=O)C1(C#N)C21CCCC1 (stereo not given)	7.5	/	/	0.0	/
O=C(COc1ccccc1)NCc1ccccc1	-2.4	-4.4	1.7	4.3	-4.0
O=C(Nc1ccc2c(c1)OCO2)c1cc(C2CCCCN2S(=O)(=O)c2ccccc2)on1 (stereo not given)	-3.5	/	/	0.0	/
O=C(NCc1ccccc1)c1nc2ccccc2s1	-4.6	-38.7*	2.6	-4.1	-3.9
CCOC(=O)c1c(-c2ccccc2)oc2ccc(NS(=O)(=O)c3ccc(C(C)C)cc3)cc12	3.8	-2.1	8.7	/	-0.7
CN(C)c1nc(C=C(C#N)C#N)c(Cl)n1-c1ccc(F)cc1	-19.0	-9.4	0.3	-64.3*	-1.0
CC(C)C(=O)NNC(=O)CSc1ncnc2c1cnn2-c1ccccc1Cl	1.6	-20.2	1.6	16.3	-4.5
c1ccc(CNc2ncnc3ccccc23)cc1	32.8*!	-1.6	-1.7	22.2	-1.6
O=S(=O)(Cc1ccccc1Cl)N1CCN(Cc2ccc3c(c2)OCO3)CC1	-2.3	-34.2*	41.2*	15.8	4.4
Clc1c(CSc2nc3ccccc3o2)nc2ccccn12	3.4	-39.3*	1.3	0.0	-8.2
COc1ccccc1C(=O)NC(CCSC)C(=O)OCC(=O)N1CCN(S(=O)(=O)c2ccc(C)cc2)CC1 (stereo not given)	-1.0	/	/	-9.8	/
SMILES	D3 ag	D1 antag	D1 agonist	D3 antag	D1 PAM
CCCOc1ccc(OC(=O)c2ccc(Br)o2)cc1	2.5	-42.6*	94.2*	-16.9	-7.6
O=[N+]([O-])c1cccc(/C=N/n2cnnc2)c1O	-1.8	4.2	3.6	-55.0*	1.4
O=C1NN=C(c2ccc(Cl)cc2)CC1c1cccc(Cl)c1 (stereo not given)	9.0	15.2	8.0	-60.6*	-1.4
CCOC(=O)c1c(C=O)c(C)n(Cc2ccc(C)cc2)c1C	1.8	-56.0*	104.1*	39.0	18.2
C=CCOc1c(Cl)cc(CNCCCN2CCOCC2)cc1OC	-13.3	6.3	4.2	2.0	4.2
CCOC(=O)c1c(NC(=O)CSc2cn(CCNC(=O)c3ccccc3OC)c3ccccc23)sc2c1CCCC2	6.3	-1.8	0.9	/	-4.5
Cc1nn(-c2ccccc2)c(C)c1/C=N/NC(=O)c1cc(-c2cccs2)[nH]n1	-1.5	-87.0*	2.2	-17.9	-12.6
COc1cc(OC)c(/C=C2\SC(=O)N(CC(=O)Nc3ccccc3F)C2=O)c(OC)c1	-6.2	-2.4	2.4	-11.8	-0.8
